High-throughput results deposited in PubChem by University of Kansas High Throughput Screening Laboratory.
A selection: hits, their analogues and other compounds. The true share with any hit is near 3.5%.
Pf apPOL inh: Pf-apPOL DNA polymerase inhibition. Recombinant Pf-apPOL, molecular beacon fluorescence, 1.5 h. inhibition, % at 10 µM. 0.25% of 210,000 active. AID 1794808
mHTT CaM bind: inhibitors of human mutant huntingtin-calmodulin interaction; AlphaScreen His-mHTT/GST-CaM binding, luminescence; P42858; inhibition, % at 15 µM; 3.6% of 190,000 active
Hits are given with their value; – = inactive; · = not tested or not shown. Cut-off read from the data, not from the text of the source: active = inhibition above about 50%; inactive = the rest.

SMILES	Pf apPOL inh	mHTT CaM bind
O=C1Nc2ccccc2C1=Nc1ccc(Nc2ccccc2)cc1	–	100
COc1cc2c(c(O)c1OC)c(=O)c1ccccc1n2C	–	·
CC1C(=O)C(C)C(c2ccc(F)cc2)NC1c1ccc(F)cc1 (stereo not given)	–	–
Cn1ccc2c(-c3cncc4ccccc34)cc3c(c21)C1CCC3C1 (stereo not given)	–	99.9
CC(=O)N1N=C(c2ccccc2)CC1c1ccc(N(C)C)cc1 (stereo not given)	–	–
COCCNC(=O)c1cc2c(n1C)CCN(Cc1cccc(OC)c1)C2	–	–
COCCN=C1Nc2ccccc2NC12CCCN(C(=O)c1cc(F)ccc1F)C2 (stereo not given)	–	–
N=c1c(S(=O)(=O)c2ccc(Cl)cc2)cc2c(=O)n3ccccc3nc2n1Cc1ccccc1	–	–
COc1ccc(OC)c(C=C2Oc3cc(C)cc(O)c3C2=O)c1	–	–
CCC(=O)Nc1c(-c2ccc(OC)c(OC)c2)nc2ccc(C)cn12	–	–
O=C(c1ccccc1)N1CCC(n2c(-c3ccco3)nc3cccnc32)C1 (stereo not given)	–	–
COc1ccc(-c2n[nH]c(C)c2Oc2ccccc2)c(O)c1OC	–	–
CC(=O)c1cccc(NS(=O)(=O)c2ccc3[nH]c4c(c3c2)CCCCC4)c1	–	99
O=C(Cn1nc2ccc(Sc3cccc(F)c3)nn2c1=O)NCc1ccc(Cl)cc1	–	–
Cc1nc2c(C(=O)O)cnn2c(C)c1Cc1ccccc1	–	–
O=c1cc2c(nn1Cc1ccc(Cl)cc1)CCCC2	–	–
CC(C)CC(NC(=O)c1ccco1)C(=O)O (stereo not given)	61	–
Cc1cccc(CN2CCCn3nc(C(=O)NCc4ccc(N(C)C)cc4)cc3C2=O)c1	–	55
O=C(Nc1nnc(C2CC(=O)N(c3ccc(F)cc3)C2)o1)c1ccc(F)cc1 (stereo not given)	–	–
CCC(=O)N1CCc2cc(N3CC(C(=O)Nc4cccc(F)c4C)CC3=O)ccc21 (stereo not given)	–	–
Cc1nc(-c2ccc3c(c2)CCN3C(=O)C2CC2)cs1	–	–
O=C1CC(c2cccs2)CC(O)=C1C=NCCN1CCNCC1 (stereo not given)	–	–
Cc1cccc(-c2ncccc2CNC(=O)c2ccc(F)c(F)c2)c1	–	–
C=CCc1c(C)nc2nc(SCC(=O)NCc3ccccc3)nn2c1C	–	–
Cc1ccc(-c2nc(N3CCOCC3)c3ccccc3n2)cc1	–	–
SMILES	Pf apPOL inh	mHTT CaM bind
Cc1ccnc(N2CCC(C(=O)Nc3cc(F)ccc3F)CC2)n1	–	–
Cn1c(C(=O)N2CCOCC2)cc2c1CCN(Cc1ccccc1)C2	–	–
O=S(=O)(Nc1ccccc1F)c1ccc2[nH]c3c(c2c1)CCCC3	–	56
Cc1nc(C2CCN(C(=O)c3cccc(F)c3)CC2)sc1C(=O)N1CCCCCC1	–	–
Cc1cc(C)c(S(=O)(=O)N=C2C=C(Br)C(=O)c3ccccc32)cc1C	–	–
Clc1cccc(-c2cn3ccccc3n2)c1	–	–
COc1cccc(-c2noc(C3CCCN3C(=O)c3ccoc3)n2)c1 (stereo not given)	–	–
CC(=O)N1CCC2(CC1)N=C(c1ccccc1O)CC(c1ccc(Cl)cc1)N2 (stereo not given)	–	–
O=C(Cn1cccc1)N1CCC(c2nnc(-c3ccco3)s2)CC1	–	–
Cn1c2c(c3cc(C4CCCCC4)ccc31)CCC2=O	–	–
Cc1ccnc(NC(c2cc(C)ccc2O)c2ccc3cccnc3c2O)c1 (stereo not given)	–	99
O=c1cc(-c2ccc([N+](=O)[O-])cc2)nc2c(-c3ccc(Cl)cc3)c[nH]n12	–	54.5
CSc1nnc2c(n1)OC(c1ccc(Br)s1)N(C(C)=O)c1ccccc1-2 (stereo not given)	–	71
CCOc1cc2c(c([N+](=O)[O-])c1)NC(c1ccccc1F)C1CC=CC21 (stereo not given)	–	95
O=C1c2ccccc2C(=O)c2c1cc(S(=O)(=O)O)c(O)c2O	·	52
Cc1cc2cc(CNC(=O)c3ccccc3C(F)(F)F)ccc2n1C	–	–
COCOCCn1cc(CN2CCS(=O)(=O)N(Cc3ccc(-c4ccc(Cl)cc4)cc3)C(CC(C)C)C2=O)nn1 (stereo not given)	–	54
Cc1cc(C)cc(NC(=O)Cn2c(C)cc(-c3nnc(C)o3)c2C)c1	–	–
COc1cc(C(=O)Nc2nc(-c3ccccn3)cs2)cc(OC)c1OC	–	100.0
O=S1(=O)[C@H]2C[C@H]3O[C@@]2(C[C@@H]3c2ccc(F)cc2)CN1Cc1ccc(Cl)cc1	–	–
CSC(=CC(=O)c1sc2scc(C)c2c1C)SC	–	·
CCSc1nnc(NC(=O)c2cnccn2)s1	–	–
CN(CC(=O)NC1CCCC1)S(=O)(=O)c1ccc2[nH]c3c(c2c1)CCCC3	–	–
CN(C)C(=O)CSc1nc2ccccc2n1-c1ccccc1	–	–
Cn1nc(COc2cccc(F)c2)c2c1CCN(C(=O)Nc1cccc(Cl)c1)C2	–	–
SMILES	Pf apPOL inh	mHTT CaM bind
CCC[C@H]1[C@@H](OC(=O)NCc2ccccc2Cl)CC[C@@]23CCCN2C(=O)CCC[C@@H]13	–	–
O=C1c2ccc([N+](=O)[O-])cc2C(=O)N1c1ccc(-c2nc3ccccc3[nH]2)cc1	–	–
CCN1c2ccccc2C(=O)NC12CCN(C(=O)NCCc1ccccc1)CC2	–	–
CCCC1(CO)CCCN1C(=O)c1ccc2[nH]ccc2c1 (stereo not given)	–	–
CCCNC(=O)c1c[nH]c2ccc(S(=O)(=O)N(C)c3ccc(F)cc3)cc2c1=O	–	–
O=[N+]([O-])c1ccc(NNc2ccccc2)c([N+](=O)[O-])c1	·	69
COc1ccc(-n2c(SCC(=O)NC3CCCCC3)nc3n[nH]c(C)c3c2=N)cc1	–	79
CCOc1ccc(CN2CCc3nc(Nc4ccc5c(c4)OCO5)ncc3C2)cc1OCC	–	–
CCCC(=O)N1CCCC1c1nc2cc(-c3ccc(N(C)C)cc3)ccc2o1 (stereo not given)	–	86
COC(=O)C1=NNC(C(=O)OC)=NN1	–	·
O=c1nc(/C=C/c2ccc(-c3ccccc3[N+](=O)[O-])o2)cc(C(F)(F)F)[nH]1	–	90
O=C(c1ccnc(N2CCCCC2)n1)N1CCN(c2cccc(Cl)c2)CC1	–	56
COC(=O)c1cccc(C(=O)Nc2ccc(F)cc2C)n1	–	–
COc1ccc(NC(=O)C2CC(=O)N(c3ccccc3C)C2)cc1 (stereo not given)	–	–
CCOC(=O)C1CCc2sc(NC(=O)c3n[nH]c4ccccc34)nc21 (stereo not given)	–	98
O=C(Nc1ccccc1)C1CCCN(c2ncc(-c3ccc(F)cc3)cn2)C1 (stereo not given)	–	–
CCOc1ccc2c(c1)OC(=Cc1ccc3c(c1)OCO3)C2=O	–	–
COc1ccccc1C(=O)Oc1ccc2c(c1)OC(=Cc1ccco1)C2=O	–	–
Cc1cc(NC(=O)CSc2nnc(-c3ccco3)c(-c3ccco3)n2)no1	–	69
O=C1Nc2ccc(Br)cc2C1(O)Cc1ccccn1 (stereo not given)	–	–
Cc1ccc(O)c(N=C2C(=O)Nc3ccccc32)c1	–	56
CCOCCCNC(=O)c1ccc2c(c1)ncn2-c1ccc(C)c(Cl)c1	–	84
O=C(NC(Nc1ccccc1)C(Cl)(Cl)Cl)c1ccc(F)cc1 (stereo not given)	–	–
Cc1ccnc(SCc2cc(=O)c(OC(=O)Cc3ccc([N+](=O)[O-])cc3)co2)n1	–	88
CS(=O)(=O)N1CCN(c2ccc([N+](=O)[O-])c(NCCOc3ccc(Cl)cc3)c2)CC1	–	–
Oc1ccc(C2CC(c3ccccc3O)=NN2)cc1 (stereo not given)	–	96.0
CC(C)NC(=O)c1cnn2c3c(cnc12)CCCC3	–	–
Cc1cccc([C@H]2[C@@H]3C=CC(C)C[C@@H]3C(=O)N2Cc2ccccc2)c1 (stereo not given in full)	–	66.5
